In PubChem BioAssay AID1508600 (Functional Genomics Laboratory (NCATS/FGL), 2020):
In all, about 53,000 sequences went through this assay and about 3,700 (7%) were called active.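 How the source made its calls: active means gene knockdowns whose robust z-score for IL-1 alpha signal is at least 2 or at most -2, so actives lie on both sides; inactive means the rest.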 This excerpt belongs to a sample that is enriched for actives.

Experiment: Components of the Cytosolic LPS Sensing Pathway: Gene Identification via Genome-wide siRNA Screen
Conditions: RAW264.7 macrophages, IL-1a HTRF, actives lie on both sides, screened at 100 nM (by protocol), cells primed 5 h with Pam3CSK4 first
Excerpt: Non-canonical inflammasome activation by cytosolic LPS is a critical component of the host response to Gram-negative bacterial infection, however we lack a comprehensive understanding of the cellular processes that control this pathway. Here we describe a genome-wide siRNA screen to identify genes regulating the mouse macrophage IL-1 alpha response to cytosolic LPS.
RAW264.7 cells were maintained in complete DMEM media, comprising DMEM with 4.5 g/L glucose, 10% FBS (Gemini Bio-Products, West Sacramento, CA), 2 mM Glutamine (Lonza) and 20 mM HEPES (Lonza), hereafter complete DMEM.
The RNAi screen was conducted in 384-well format using the Ambion Silencer Mouse Genome siRNA Library (#4391425), which consists of three unique, nonoverlapping, nonpooled siRNAs for each of 17,000 gene targets. siRNA reagents ([…]) were stamped into 384-well white flat-bottom microplates (Corning, 3570) using a Velocity11 VPrep liquid handling system (Agilent) integrated into a BioCel robotic platform (Agilent) in columns 1-22, leaving columns 23-24 empty for negative (Ambion, Negative control #1) and positive (mouse Casp4) controls, respectively. The median value of each plate's negative control column was used to normalize sample wells, and the positive control was used to assess transfection efficiency and assay performance.
Lipofectamine RNAiMAX Transfection Reagent ([…]; Invitrogen) was added in […] serum-free, antibiotic-free media to plate wells using a Thermo Scientific Matrix WellMate and Microplate Stacker. Plates were incubated for 45 min at room temperature to allow for the sufficient formation of siRNA-lipid complexes. Cells were seeded at a density of 1x10^4 cells per well in 20 microL media containing 20% (vol/vol) FBS without antibiotics. The final concentration of siRNA in each well was 100 nM. Cells were cultured for 48h at 37 degrees C in 5% CO2 before addition of […] of TLR ligand Pam3CSK4 for 5 hours. The medium was then removed, replaced with […] growth media and cell were transfected with […] of LipidA and TransIT-TKO (Mirus) for 24 hour. At the end of the LipidA treatment, […] of supernatant was transferred to a 384 Greiner Bio-one non-binding low volume plate and […] of IL-1a HTRF reagent (Cisbio, 62MIL1APEH) was added and incubated at room temperature overnight. The plates were read on an EnVision plate reader (PerkinElmer). Cell viability was measured by adding 20ul Cell Titer Glo to the original plate and running a luminescence read on the EnVision. The quantified IL-1a signal for each siRNA gene-targeted well was divided by the median of the negative control wells and multiplied by 100 to achieve a negative control normalized value for each well/siRNA. This normalized value was then used to generate a robust z-score by first taking the log of each value and then by subtracting the median and dividing by the […].

Sequence | z-score
GGAAAAAAGGAUUUCAAACTT against Rad9b | 1.3 (inactive)
GCUUACAAGGCAUGUAUGATT against Rccd1 | 3.46 (active)
GGAAAAACUCUUCUUCACGTT against Nphs1 | -0.0272 (inactive)
AGAAAUGCCUCUUCAGUGATT against Olfr884 | 1.59 (inactive)
GCUCACCUGAGUCAAUGAUTT against Nr5a2 | -2.25 (active)
GCUGGUUACUCCCAAGACGTT against Dlgap2 | 2.18 (active)
GGUUCUGAUAGCUCAAGAGTT against Polr2b | -1.96 (inactive)
GGAGAAGCGGCAAAUGGAATT against Fam32a | 0.429 (inactive)
GGUUCGUAAAAUUAUUAGGTT against Vcl | 1.09 (inactive)
GCUGAGAAUCGUUUAAAUGTT against Ugt2a3 | 0.00662 (inactive)
GGGCUUUGGACAUCUCCUATT against Serpina3c | -1.98 (inactive)
GGUUCCUUUAACUUUGGUUTT against A730089K16Rik | 2.18 (active)
GCACGGCGAAAAAAUCUUCTT against Katnal2 | -0.167 (inactive)
GGGAUGCUUUUGGCCCAAATT against Rita1 | 0.901 (inactive)
GGACGAGAACAUCUUAAUCTT against Pim1 | 1.58 (inactive)
GGGAAUGACAGAAAUAUAATT against Golm1 | 0.923 (inactive)
GCUGCUUUAGCUUAGUUUUTT against Vwa7 | 0.457 (inactive)
GGCACAGACGGAUCAACAGTT against Clcn3 | -0.725 (inactive)
GGAAAAUUCCAGAAACCAUTT against Mettl8 | 0.608 (inactive)
GGUUCAGCCAGAAUUUUCGTT against Lefty2 | 0.876 (inactive)
CCCAAAACUUCGUUUGUGUTT against Vezf1 | -0.973 (inactive)
GGAUGGUGAAAAUCUUGAGTT against Mindy1 | 1.39 (inactive)

Sequence | z-score
GGACUUGGUUUAUGAAACATT against Kif9 | -1.33 (inactive)
GGUAAACCUGCCAAUUUUGTT against Ovch2 | 1.54 (inactive)
GGAGCAUGUAGAGGUUUACTT against Txnrd2 | 2.44 (active)
GGAGAUUUAUACACACUUGTT against Snx17 | 0.615 (inactive)
GGCAGCCCUUUUGCUAAGATT against Neurod1 | -0.0737 (inactive)
GGUCCACACCAGACAUCAATT against Wfdc5 | 0.263 (inactive)
CGGCCAUAUAAUUUUGAAUTT against Tbx20 | 0.233 (inactive)
GGACUCCGUCAUAUACGAATT against Olfr1102 | -0.187 (inactive)
GCCUUGGUACCAUAAUGCATT against Synm | 0.224 (inactive)
GGAAAAGUAUCCAUGUCACTT against Impa1 | -1.75 (inactive)
GCUUCAAAACAAACCCUUGTT against Parp11 | -1.58 (inactive)
GGACGACAUGAUUUUCGAGTT against Atp1b1 | -0.399 (inactive)
GAGUACCAGCUGUUGUUCATT against Olfr392 | 4.22 (active)
CCAAAUAACCUGCUACGAGTT against Ffar2 | 0.905 (inactive)
GGAAAUGCCAUCGUCAUUUTT against Gpr1 | 2.66 (active)
GCAGGUUAUGGUCAUAUUUTT against Zfp646 | 0.583 (inactive)
GCCCAUGUUUUUUUUUCUGTT against Olfr648 | 0.776 (inactive)
GGAUAACCAACAAGGUUUUTT against Mgst1 | 0.701 (inactive)
GGAGAUGUAACCAUAGGCCTT against Dctn6 | 2.07 (active)
CGAGCUUUCACUGCUACAGTT against Ppargc1b | -1.35 (inactive)
GCUCUUGACUCACUCAGCATT against Il1bos | -2.01 (active)
CCAGCUAUGAAUCAGAAUGTT against Bend6 | 2.6 (active)

Sequence | z-score
CUCCCUGGCAUUAAUCCGUTT against Tepp | 0.0788 (inactive)
GGAGGUGUUAGAUUUUGACTT against Asrgl1 | -0.295 (inactive)
GGGAGGUGUCUUUACGUCUTT against Neto1 | -0.773 (inactive)
GCAAAGGAUCCAAUUUUAGTT against Rnf227 | 1.28 (inactive)
GGUCGUCUGAUUUUUGAUATT against Atp1a1 | 0.391 (inactive)
GGAUAUUCCCAAUUACAAGTT against Plxna3 | -0.469 (inactive)
GCAGAAAAACAUCCACGACTT against Spn | -2.01 (active)
CCAAAAGUCACGUUUCUCATT against Per2 | -2.09 (active)
GGGAAGAUGUGGAUGUCAUTT against Oprk1 | -1.05 (inactive)
UCCAUACUACUCAUCAAAUTT against Olfr68 | 3.78 (active)
GGCAAACCUGCUUCUGCUATT against Prss52 | -1.27 (inactive)
GGUGAAUGUAGUGUUAAAATT against Cyrib | -0.204 (inactive)
GGAUGUCUCAAAGUAAGAATT against Cd55b | -0.124 (inactive)
GGAUACAUUGAGAAAGACUTT against Tor1aip2 | 2.43 (active)
CGCCCAAAUUGACUAUUUGTT against Fam214b | 0.351 (inactive)
GGAUAGCAAAUUCAUCACATT against Ptprg | -0.214 (inactive)
GCGUUUCACGUACCUUCCUTT against Nfatc1 | 1.22 (inactive)
GCUCUAUAUCCAGGAAACUTT against Krtap6-2 | 0.0521 (inactive)
GGAAAUCUCAGGUGAGGUCTT against Clcc1 | -0.127 (inactive)
GAGCAAUGAGCAGAGAUUCTT against H2-D4 | 1.93 (inactive)
GCCUUAUCCUGAGAAUGGCTT against Lrrc47 | -0.61 (inactive)
CGAGGAGUUGGAUUUCAGGTT against Dnmbp | -0.713 (inactive)

Sequence | z-score
GGAAUCUACCACUUGGUUCTT against Chrdl2 | -0.936 (inactive)
GCUCCUGUACAGUUCAAACTT against Mrpl17 | 0.0768 (inactive)
GGCCCAACGACAUUUAUGUTT against Pop7 | -1.38 (inactive)
GCCCAACCUGUCCAUACUUTT against Guca2b | -0.193 (inactive)
GCCUGGUCUCACUAUGUAGTT against Hpvc2 | 0.129 (inactive)
CCUUUAACUUUCUCCUACCTT against Nfkbid | 3.45 (active)
CCUCUUAAACAUGUCCUAGTT against Atp6v0a2 | -1.04 (inactive)
GGGAGAAGGUGGAAAUACUTT against Hdgfl3 | 1.63 (inactive)
CCAGUUGUCUAGACCUGCATT against Ptbp1 | -0.301 (inactive)
CCCUAUACAGCGUACCCAATT against Eya2 | -0.754 (inactive)
CCUUUACACCACUCUAUUUTT against Adgb | -0.795 (inactive)
GGGACUUCAGACAGUUAUCTT against Ess2 | 1.69 (inactive)
CGCUGAAAUGGUGAAUAAATT against Recql | -0.0529 (inactive)
GGAGAUAAUCCUGAAUGGCTT against Hsd3b6 | -1.18 (inactive)
CCCUCUCUUUGGAUACACATT against Tenm4 | -2.98 (active)
GCAAGUUAAGGAUAUCAUGTT against Katna1 | 1.2 (inactive)
GGGAUACUUUCUUCGAGGATT against Soga3 | -2.36 (active)
GGACAAUGUGGACUUUGAUTT against Edem2 | -2.33 (active)
CCAUUUAAGUGUGUGUUAATT against Rbmx | 0.475 (inactive)
GGGUAUAUUUCCUUCCAGCTT against Dock4 | -0.105 (inactive)
CCUGAAAAAAUUUAUCGCCTT against Pcgf3 | -0.363 (inactive)
GGAGUAUGAUUCAGAAAUGTT against Scn11a | -0.607 (inactive)

Sequence | z-score
CCUGUACUGAACUACUUGATT against Kctd5 | 0.0535 (inactive)
GACAAAACUCAUUGUUCUUTT against Taf11 | 1.16 (inactive)
GCACUUUACGAGUAUGUAATT against Gnl1 | -1.74 (inactive)
CCCUAACUUAAUAAAACCUTT against Triobp | -2.41 (active)
GGUUCUCUGCCAGUUCUGUTT against Mid1 | 3.32 (active)
CGCAGAGGUUUUACUUUAATT against Mycbpap | 1.52 (inactive)
CCGCUAGACAAAUUUUGCCTT against Slc6a2 | 1.45 (inactive)
GCUUCAGACGUAAUUUACUTT against Morc1 | 0.751 (inactive)
GGUAAUUUAAUGACACAUGTT against A130079P16Rik | 2.35 (active)
GCAUGUAGUAUGGUAACACTT against Akr1b7 | -1.78 (inactive)
GGAGGCUAUUACUGUUUAUTT against Fam107b | 0.601 (inactive)
GGCUUAAGUGUGCAGCUACTT against B3gnt4 | -0.479 (inactive)
CCGAGCAGUAUGUGAACGUTT against Cela1 | 3.56 (active)
GGUUGAAGGCCAAUUCAAATT against Lrrc10 | 2.94 (active)
AAGGUUUGGAAACUCAUUGTT against Zbtb25 | -1.77 (inactive)
CGUGAUUUCAUGCUGUGGCTT against Tal2 | -2.19 (active)
GGCAUGACUGGACUGAAAATT against Ythdf3 | -0.976 (inactive)
GGGACCCUACAAAAUCAUUTT against Ganab | 0.467 (inactive)
CCUUCACCUGGCUAUUAGATT against Kif12 | -0.14 (inactive)
GGAUGAGCAGAAAUGUGUATT against Plekho2 | 0.931 (inactive)
